Measurements as given in PubChem BioAssay (NCI).
Compounds without any hit were thinned out: in the full panel of roughly 83,000, 20% have a hit.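 How to read the values: 0–100, growth inhibition (40 = 60% inhibited); 0, no net growth; -100 to 0, cell death (-40 = 40% of starting cells died; -100 = all dead).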 Activity calls are given as the source filed them.

Test system: HCT-116 colon
Assay: NCI-60 one-dose screen, 48 h (100 = growth as untreated, 0 = no growth, -100 = all killed)
Conditions: 10 µM unless noted
Description: Growth inhibition of the HCT-116 human tumor cell line is measured as a screen for anti-cancer activity. Cells are grown in 96 well plates and exposed to the test compound for 48 hours. Compounds are tested at a single concentration, which is 10^-5 M for most compounds. The reported endpoint is percent growth (GI% or GIPRCNT), where numbers from 0 - 100% represent growth inhibition, and numbers from -100% - 0 represent cell death. For example, a value of 40 represents 60% growth inhibition. A value of 0 means no net growth occurred over the course of the experiment. A value of -40 indicates 40% of cells at the beginning of the experiment died by the end of the experiment. A value of -100 means all cells are dead at the end of the experiment.
NCI-60 Human Tumor Cell Lines Screen was performed using the standard one-dose NCI protocol, which is described in more detail at https://dtp.cancer.gov/discovery_development/nci-60/default.htm.
Compounds with GIPRCNT values below 10 were considered active. Activity score was based on GIPRCNT using the following formula: […]
Score is 0 for GIPRCNT values of 100 or above, 50 for GIPRCNT values of 0, and 100 for GIPRCNT values of -100.

| Compound | growth |
| --- | --- |
| CC[C@@H](C)/C=C(C)/C=C/C(O)=C1\C(=O)N[C@@H](Cc2ccc(OC(=O)[C@@](OC)(c3ccccc3)C(F)(F)F)cc2)C1=O | 91% (inactive) |
| CC(=O)O[C@H]1CC[C@@]2(C)C(=CC[C@@H]3[C@@H]2CC[C@]2(C)C(c4cccnc4)=CC[C@@H]32)C1 | 54.1% (inactive) |
| CCCCCCCCN(CCO)CCCCCCCC | 104% (inactive) |
| O=C(NC1CCCCC1)c1ccc(Nc2ncnc3c2cnn3-c2ccccc2)cc1 | 37.6% (inactive) |
| Nc1nc2c(nnn2Cc2ccc(Cl)c(Cl)c2)c(=O)[nH]1 | 104% (inactive) |
| COc1ccccc1-n1c(-c2ccc(O)cc2C)cn2c3c(=O)[nH]c(=O)n(C)c3nc12 | 97% (inactive) |
| CC[C@@H](C)/C=C(C)/C=C/C(=O)c1c(O)c(-c2ccc(O)cc2)cn(OC2CC(=O)CCC(C)OC(=O)CC2O)c1=O (stereo not given in full) | 18.5% (inactive) |
| O=C(O)C1CCN(S(=O)(=O)c2ccc(-c3ccccc3)cc2)CC1 | 112% (inactive) |
| CCSc1nc(-c2ccco2)n2nc(-c3ccco3)cc2n1 | 93.4% (inactive) |
| O=C(Oc1cccc2ccccc12)c1ccccc1C(=O)c1ccccc1 | 82% (inactive) |
| Cn1c(N2N=C(c3ccc(Cl)cc3)CC2c2ccccc2)nc(-c2ccccc2)c(C#N)c1=O (stereo not given) | 51% (inactive) |
| O=C(N/N=C/c1ccc(Cl)cc1Cl)c1ccccc1Nc1cccc(C(F)(F)F)c1 | 60.7% (inactive) |
| COC(=O)[C@H]1[C@H]2C[C@@H]3c4[nH]c5cc(OC)ccc5c4CCN3C[C@H]2C[C@@H](OC(=O)/C=C/c2cc(OC)c(OC)c(OC)c2)[C@@H]1OC | -28% (active) |
| CC(C)=CCCC(C)c1ccc(C)c2c1OCN(CC1CCNCC1)C2 (stereo not given) | -37.2% (active) |
| FC(F)(F)c1ccc(-c2cnc(-c3nn[nH]n3)nc2NC2CCCCCC2)cc1 | 33.3% [50 µM] (inactive) |
| CSc1nc(-c2ccc(O)cc2O)c2c(=O)[nH]c(Nc3ccc(S(=O)(=O)Nc4nc(C)cc(C)n4)cc3)nc2n1 | 101% (inactive) |
| CCOC(CNCc1cc(C)c2[nH]c3ccccc3c2c1C)OCC | 53.5% (inactive) |
| Cc1cc(=O)[nH]c(/C(=N/Nc2ccccc2)C(=O)c2ccc(Cl)cc2)n1 | 86.9% (inactive) |
| CCOC(=O)c1sc(NC(=O)COc2ccc(/C=C3\CCc4cc(OC)ccc4C3=O)cc2)nc1C | 105% (inactive) |
| Cc1cc2c(cc1C)[n+](Cc1ccc3ccccc3n1)cn2Cc1ccc2ccccc2n1 | -0.984% (active) |

| Compound | growth |
| --- | --- |
| Fc1ccccc1C1c2ccccc2-c2nccn21 (stereo not given) | 90.1% (inactive) |
| CC(C)Cn1cnc2c(NCn3nc(-c4cc(Cl)cc(Cl)c4Cl)n(/N=C/c4ccc(Cl)cc4)c3=S)nc3ccccc3c21 | 66.1% (inactive) |
| CC(=O)N1N=C(c2ccc(Nc3nc(NCCO)nc(NCCO)n3)cc2)CC1c1ccc(Cl)cc1 (stereo not given) | 83.4% (inactive) |
| O=C(CC1Sc2ccccc2NC1=O)NNc1cccc(Cl)c1Cl (stereo not given) | 87% (inactive) |
| Cc1cc(C)nc(NS(=O)(=O)c2ccc(Nc3nc4nc(SCc5ccccc5)nc(-c5ccc(O)cc5)c4c(=O)[nH]3)cc2)n1 | 103% (inactive) |
| COc1cccc(/C=N/Nc2nc3ccccc3s2)c1OC | 42.5% (inactive) |
| C#C[C@]1(O)CCC2C3CCc4cc(O)ccc4C3CC[C@@]21C (stereo not given in full) | 19% (inactive) |
| CCN(CC)CCNCC(=O)Oc1ccc(/C=C/C(=O)CC(=O)/C=C/c2ccc(OC(=O)CNCCN(CC)CC)c(OC)c2)cc1OC | -9.15% (active) |
| Cc1ccc(C2=NNC(c3sc(Cl)nc3Cl)C2)cc1 (stereo not given) | 74.7% (inactive) |
| CC1C(=O)NC2=Nc3ccccc3C(=O)NN21 (stereo not given) | 90.4% (inactive) |
| CC1CN(CC(O)c2ccc(Br)cc2)CCO1 (stereo not given) | 108% (inactive) |
| COc1cc(-c2n[nH]nc2-c2ccccn2)cc(OC)c1OC | 104% (inactive) |
| COc1cnc2c(c1)C(=O)c1c-2n(CCCN2CCOCC2)c(=O)c2cc(F)ccc12 | -77.1% (active) |
| C[C@H]1O[C@@H](O[C@H]2[C@@H](O)C[C@H](O[C@H]3[C@@H](O)C[C@H](O[C@H]4CC[C@]5(C)C6CC[C@]7(C)[C@@H](C8=CC(=O)OC8)CC[C@]7(O)C6CC[C@@H]5C4)O[C@@H]3C)O[C@@H]2C)C[C@H](O)[C@@H]1O (stereo not given in full) | -96.7% (active) |
| COc1cccc(N2CCN(CC(=O)N3CCN(c4nnc(-c5ccc(Cl)cc5)c(-c5ccc(Cl)cc5)n4)CC3)CC2)c1 | 40.1% (inactive) |
| C[N+]1(C)C2CC[C@@H]1CC(OC(=O)C(O)c1ccccc1)C2 (stereo not given in full) | 102% (inactive) |
| CCCCCN(CCCCC)CCCNc1c2c(nc3ccc(Cl)cc13)CCCC2 | 5.37% (active) |
| COc1cc(/C=C/C(=O)c2c(C)n([O-])c3ccc(Cl)cc3[n+]2=O)cc(OC)c1OC | 62.6% (inactive) |
| O=C(c1ccccc1)C(CN1CCCCC1)c1ccccc1 (stereo not given) | -100% (active) |
| OCCCc1n(Cc2ccc3ccccc3c2)c2ccccc2[n+]1Cc1ccc2ccccc2c1 | 10.4% (inactive) |
